PNC inhibitor: blocks assembly of the perinucleolar compartment | 140,000 tested, 3.1% active | activity change (PNC), negative = inhibition, % at 10 µM | AID 2417 | PC3M PTB-GFP, PNC prevalence imaging, 16 h; stronger effect = lower value;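 active means readout at or below -70, meaning at least 70% loss of cells showing the perinucleolar compartment, a nuclear body marking cancer cells; inconclusive means readout between -30 and a set limit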
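Read-out is percentage of cells bearing a perinucleolar compartment, from automated 20x imaging of fixed, Hoechst-stained PC3M PTB-GFP cells. Cells were seeded 4 h, then exposed 16 h to compound (23 nl of library stock) in duplicate plates.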
IMPase inh: membrane-permeable compound that blocks inositol monophosphatase | inhibition (IP1 accumulation), % at 46.1 µM | 120,000 tested, under 10 active | CHO-M1 cells, IP1 accumulation, HTRF TR-FRET ratio | P97697; active means well fitted curve in the direction sought with a large enough effect in the signal ratio, not every such curve was filed as active; inconclusive means small, poorly fitted or top-dose-only effect, or a change in a side signal; inactive means no such curve, though single readings can be large or run the other way; the % refers to the signal ratio;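 further: cells stimulated with carbachol in lithium chloride buffer; higher means more IMPase inhibition seen as more IP1 and lower FRET ratio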
Target sequence (P97697 whole entry, looked up): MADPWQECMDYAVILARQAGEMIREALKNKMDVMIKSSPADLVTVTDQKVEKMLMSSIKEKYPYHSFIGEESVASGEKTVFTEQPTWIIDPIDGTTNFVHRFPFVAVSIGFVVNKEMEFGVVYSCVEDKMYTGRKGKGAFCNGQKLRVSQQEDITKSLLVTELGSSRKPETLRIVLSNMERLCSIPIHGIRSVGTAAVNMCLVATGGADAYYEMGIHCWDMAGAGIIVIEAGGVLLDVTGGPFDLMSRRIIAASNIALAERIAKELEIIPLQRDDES
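The IP-One HTRF competitive assay in carbachol-stimulated CHO-M1 cells quantifies cellular IP1. Compounds spanned up to 46 uM final, and activity is expressed as AC50 from concentration-response fits of the ratio and donor data.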
IMPase Li inh: IMPase inhibition in cells with lithium potentiation | CHO-M1 cells, IP1 TR-FRET (IP-One), carbachol + lithium | Potency, µM (titrated, usually from 59.4 µM), usual class: inhibitors | 210,000 tested, 0.35% active | AID 1457;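 further: IP1 builds up when IMPase is blocked and the TR-FRET signal falls; nearly all actives have a fitted effect of over 50% in size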
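IP1 accumulation measured by competitive TR-FRET in lysed CHO-M1 cells after 30 min compound exposure at 37C, with a small lithium addition to potentiate weak responses. Hill-equation AC50 from ratio and donor-channel data.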
ALOX15B inhib: inhibitors of human 15-lipoxygenase 2 (ALOX15B). O15296. purified 15hLO-2, xylenol orange hydroperoxide absorbance. Potency, µM (titrated, usually from 57.1 µM), usual class: inhibitors. 110,000 tested, 0.56% active. AID 881; further: nearly all actives have a fitted effect of over 60% in size
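Screening format was qHTS against 50 nM purified 15hLO-2 in Hepes pH 7.5 with detergent. Activity follows hydroperoxide formation from 45 uM arachidonic acid, measured as 573:405 nm absorbance ratio of the ferric-xylenol orange complex.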
ALOX12 inhib: inhibitors of human 12-lipoxygenase (ALOX12) | P18054 | purified 12-hLO, xylenol orange hydroperoxide absorbance | Potency, µM (doses to about 57.1 µM), usual class: inhibitors | 150,000 tested, 0.12% active | AID 1452; further: nearly all actives have a fitted effect of over 55% in size
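Xylenol orange chromogenic assay: hydroperoxide from 12hLO oxidises Fe(II), giving red-shifted Fe(III)-XO absorbance. Conditions: 150 nM enzyme, 40 uM arachidonic acid, 25 mM Hepes pH 7.0, 0.01% Triton X-100, 30 min, room temperature.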
HPGD block: blocks human HPGD enzyme activity | purified HPGD, NADH fluorescence kinetic, PGE2 substrate | Potency, µM, most hits filed as inhibitors | 150,000 tested, 4.3% active; active means well fitted inhibition curve with a large enough effect, not every such curve was filed as active; inconclusive means small, poorly fitted or top-dose-only effect, or another doubt; inactive means no such curve, though single readings can be large or run the other way
Target sequence (P15428 whole entry, looked up): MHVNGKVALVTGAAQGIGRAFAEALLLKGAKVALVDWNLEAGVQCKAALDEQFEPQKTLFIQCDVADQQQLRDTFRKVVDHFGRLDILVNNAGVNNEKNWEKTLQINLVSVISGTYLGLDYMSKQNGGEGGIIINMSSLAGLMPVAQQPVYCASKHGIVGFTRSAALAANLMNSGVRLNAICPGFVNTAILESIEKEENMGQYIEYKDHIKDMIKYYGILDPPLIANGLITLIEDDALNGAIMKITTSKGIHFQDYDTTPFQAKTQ
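20 nM HPGD preincubated 15 min at room temperature with compound in 50 mM Tris-HCl pH 8, 0.01% Tween 20. Started with 1 mM NAD+ and 30 uM prostaglandin E2; NADH fluorescence (360/450 nm) read 5 times over 30-s intervals, last minus first.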
A number is an active result; [ ] = dose if it differs, or a comment. Only some compounds are listed: those with a hit (about 5.3% of all), similar ones and a draw of the others. Unless noted, the call rests on the fitted dose curve; in most records, active means well fitted curve in the direction sought with a large enough effect; inconclusive means small, poorly fitted or top-dose-only effect, or another doubt; inactive means no such curve, though single readings can be large; an effect the other way counts as inactive or inconclusive.

Screening CCS(=O)(=O)c1ccc2oc(Nc3ccc(C(C)C)cc3)nc2c1 returned PNC inhibitor inactive, IMPase inh inactive, IMPase Li inh inactive, ALOX15B inhib inactive, ALOX12 inhib inactive and HPGD block 3.98µM.
CC(C)NS(=O)(=O)c1ccc(CCC(=O)N2CCC(C(N)=O)CC2)cc1 was read as IMPase Li inh inactive.
`Oc1ccc(-c2n[nH]c(=S)n2-c2ccc3c(c2)OCCO3)cc1` gave PNC inhibitor inactive, IMPase Li inh inactive, ALOX12 inhib inactive and HPGD block 20µM.
Screening COc1ccc(C(=O)C2CCCN(Cc3ccc(Sc4nncn4C)o3)C2)cc1F (stereo not drawn) returned IMPase Li inh inactive.
CNc1ccc(Br)cc(C(=O)/C=C/c2cc(OC)ccc2OC)c1=O was read as PNC inhibitor inactive, IMPase inh inactive, IMPase Li inh inactive, ALOX12 inhib inactive and HPGD block inconclusive.
Screening O=C(NCCCn1ccnc1)Nc1cccc2ccccc12 returned PNC inhibitor -100, IMPase inh inactive, IMPase Li inh inactive, ALOX12 inhib inactive and HPGD block inactive.
COC(=O)c1cc(Br)c(=O)n(-c2ccccn2)c1 was read as PNC inhibitor inactive, IMPase inh inactive, IMPase Li inh inactive, ALOX15B inhib inactive, ALOX12 inhib inactive and HPGD block inactive.
Screening COc1cc2c(C=O)c3c4c(cc(OC)c(OC)c4c2cc1OC)CCN3C returned IMPase inh inactive, IMPase Li inh inactive, ALOX15B inhib 31.6µM, ALOX12 inhib inconclusive and HPGD block inactive.
Screening Cc1ccc(-n2ncc3c(=O)n(CC(=O)NCc4ccco4)cnc32)cc1 returned PNC inhibitor -100, IMPase inh inactive, IMPase Li inh inactive, ALOX12 inhib inactive and HPGD block inactive.
For CCSC1=NC2(CCCCC2)Nc2sc3c(c21)CCCC3 the results were PNC inhibitor inconclusive, IMPase inh inactive, IMPase Li inh inactive, ALOX15B inhib inconclusive, ALOX12 inhib inconclusive and HPGD block 4.47µM.
Screening CCOC(=O)C1CCN(C(=O)c2ccc(NC(=O)C3CCCO3)cc2)CC1 (stereo not drawn) returned PNC inhibitor inactive, IMPase inh inactive, IMPase Li inh inactive, ALOX12 inhib inactive and HPGD block 25µM.
O=C(OCn1ncc(Cl)c(Cl)c1=O)c1cccc(C(F)(F)F)c1 was read as PNC inhibitor inconclusive, IMPase inh inactive, IMPase Li inh inactive, ALOX15B inhib inactive, ALOX12 inhib inactive and HPGD block 17.8µM.
`Cc1nc(SCc2ccc(Br)cc2)[nH]c(=O)c1C` gave PNC inhibitor inactive, IMPase inh inactive, IMPase Li inh inactive, ALOX15B inhib inactive, ALOX12 inhib inactive and HPGD block inconclusive.
Screening CC1CCCN(c2ccc(C(=O)NCC3CCCO3)cn2)C1 (stereo not drawn) returned PNC inhibitor inactive, IMPase inh inactive[1.84 µM], IMPase Li inh inactive, ALOX15B inhib inactive[11.4 µM], ALOX12 inhib inactive and HPGD block 11.2µM.
For O=C(CN1CCOCC1)Nc1nc2cc([N+](=O)[O-])ccc2s1 the results were PNC inhibitor inactive, IMPase Li inh inactive, ALOX12 inhib inactive and HPGD block inactive.
For COc1c(Br)cc2c(C)c(C(=O)O)oc2c1Br the results were PNC inhibitor inactive, IMPase Li inh inactive, ALOX12 inhib inactive and HPGD block 14.1µM.
O=C(Cn1cc2c(n1)CCCC2)Nc1ccccc1Br was read as PNC inhibitor inconclusive, IMPase inh inactive, IMPase Li inh inactive, ALOX15B inhib inactive, ALOX12 inhib inactive and HPGD block inconclusive.
Screening O=c1[nH]c(=O)n(Cc2ccccc2)c2nc(-c3ccco3)cc(C(F)(F)F)c12 returned PNC inhibitor inactive, IMPase inh inactive, IMPase Li inh inactive, ALOX15B inhib inactive, ALOX12 inhib inactive and HPGD block inconclusive.
Screening CCCCn1nc(NC(=O)c2cccs2)c2cc3cc(OC)ccc3nc21 returned PNC inhibitor inconclusive, IMPase inh inactive, IMPase Li inh inactive, ALOX15B inhib inactive, ALOX12 inhib inactive and HPGD block inconclusive.
`CN(CC[C@@H](Oc1ccc(-c2ccccc2)cc1)c1ccc(F)cc1)CC(=O)O` gave IMPase inh inactive, IMPase Li inh inactive, ALOX15B inhib inactive, ALOX12 inhib inactive and HPGD block inactive.
CCOC(=O)CCn1cc(F)c(=O)n(Cc2ccccc2)c1=O was read as PNC inhibitor inactive, IMPase inh inactive, IMPase Li inh inactive, ALOX15B inhib inactive, ALOX12 inhib inactive and HPGD block inactive.
C=CCNC(=O)c1ccc(CNS(=O)(=O)c2ccc(NC(C)=O)cc2)cc1 was read as PNC inhibitor inactive, IMPase inh inactive, IMPase Li inh inactive, ALOX15B inhib inactive, ALOX12 inhib inactive and HPGD block 20µM.
COc1ccccc1C1C(C(=O)c2cc3ccccc3o2)=C(O)C(=O)N1CCN1CCOCC1 (stereo not drawn) was read as PNC inhibitor inactive, IMPase inh inactive, IMPase Li inh 32µM, ALOX15B inhib inactive, ALOX12 inhib inactive and HPGD block inactive.
For Cc1ccc(/C=N/NC(=O)c2ccc(Br)o2)s1 the results were PNC inhibitor -98, IMPase Li inh inactive, ALOX12 inhib inactive and HPGD block inactive.
For COc1ccc(CN2CCN(CCC(C)C)C(CCO)C2)cc1Cn1cncn1 (stereo not drawn) the results were IMPase Li inh inactive.
For CN1/C(=C/C=C(/C#N)C(N)=O)C(C)(C)c2ccccc21 the results were PNC inhibitor -84.9, IMPase inh inactive, IMPase Li inh inactive, ALOX15B inhib inconclusive, ALOX12 inhib inactive and HPGD block inactive.
Screening COc1ccc(CNC(=O)C2COc3ccccc3O2)cc1 (stereo not drawn) returned PNC inhibitor -100.5, IMPase inh inactive, IMPase Li inh inactive, ALOX12 inhib inactive and HPGD block 14.1µM.
CCCCC(CC)CNCC(CC)CCCC (stereo not drawn) was read as IMPase Li inh inactive, ALOX15B inhib inactive, ALOX12 inhib inactive and HPGD block inactive.
For CCN1C(=O)C(CC(=O)Nc2ccc(OC)cc2)N(Cc2cccs2)C1=S (stereo not drawn) the results were PNC inhibitor inactive, IMPase inh inactive, IMPase Li inh inactive, ALOX15B inhib inactive, ALOX12 inhib inactive and HPGD block inactive.
`O=C1CCN1C1(C(=O)NC2CCCCC2)CCCC1` gave PNC inhibitor inconclusive, IMPase Li inh inactive, ALOX12 inhib inactive and HPGD block inactive.
Screening CN1CCN(C(CNS(=O)(=O)c2ccc(F)cc2)c2cccnc2)CC1 (stereo not drawn) returned PNC inhibitor -100, IMPase inh inactive, IMPase Li inh inactive, ALOX12 inhib inactive and HPGD block inactive.
CC(=O)c1ccc(N2CCN(C(=O)c3ccc4c(=O)n(-c5ccccc5)c(=O)[nH]c4c3)CC2)cc1 was read as PNC inhibitor -107.6, IMPase inh inactive, IMPase Li inh inactive, ALOX12 inhib inactive and HPGD block inactive.
Screening O=C(NCC1CCCO1)c1ccc(COCC(F)(F)C(F)F)cc1 (stereo not drawn) returned PNC inhibitor inactive, IMPase inh inactive[1.84 µM], IMPase Li inh inactive, ALOX15B inhib inactive[11.4 µM], ALOX12 inhib inactive and HPGD block 14.1µM.
